About 1,300 (0.68%) of roughly 190,000 compounds were called active. No stated cut-off is given here; in the data, active means inhibition above about 50%; inactive means the rest. Only a selection was taken, and actives are over-represented in it overall.
target: Mannose-6-phosphate isomerase (Homo sapiens) (UniProt P34949); assay: MPI inhibition at elevated mannose 6-phosphate – biochemical, fluorescence intensity, high mannose 6-phosphate, primary screen (AID 1220); conditions: recombinant PMI enzyme, coupled fluorescence intensity; at 20 µM; stronger effect = higher value
Sequence (P34949 whole entry, looked up): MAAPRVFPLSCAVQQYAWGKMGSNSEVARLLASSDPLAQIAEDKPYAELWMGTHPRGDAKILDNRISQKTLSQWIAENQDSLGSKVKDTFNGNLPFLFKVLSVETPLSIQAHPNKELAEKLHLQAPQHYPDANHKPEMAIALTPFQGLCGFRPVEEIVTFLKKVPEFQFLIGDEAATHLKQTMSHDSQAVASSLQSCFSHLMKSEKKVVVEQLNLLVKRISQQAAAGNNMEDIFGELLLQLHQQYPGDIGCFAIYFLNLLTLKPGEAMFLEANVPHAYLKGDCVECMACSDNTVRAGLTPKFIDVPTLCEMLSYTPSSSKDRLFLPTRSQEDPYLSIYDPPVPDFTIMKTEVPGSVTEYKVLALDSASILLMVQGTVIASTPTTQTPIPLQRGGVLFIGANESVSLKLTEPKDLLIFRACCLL

inhibition, inactive:
O=S(=O)(Nc1ccccc1O)c1cccc2cccnc12 11.7%
O=C(CCNC(=O)Cn1ccc2ccccc2c1=O)NCCCN1CCOCC1 10.9%
CCCc1c(C)c2c(C)[nH]nc2oc1=O 1.7%
O=C(Nc1ccc(N2CCOCC2)cc1)c1ccccc1SCC(=O)N1CCCC1 4.1%
CC1(C)CC2CC(C)(CN2C(=O)COc2cccc3ccccc23)C1 (stereo not drawn) 2.7%
COc1cccc(C(=O)NC(=S)Nc2ccc3oc(=O)ccc3c2)c1 4.1%
O=C(Nc1nn[nH]n1)c1cccc([N+](=O)[O-])c1 1.8%
CCC(C)NS(=O)(=O)c1ccc(F)c(C(=O)Nc2c(F)cc(F)cc2Br)c1 (stereo not drawn) -19.4%
Cc1ccc(C)c(S(=O)(=O)Nc2ccccc2C(=O)Nc2cc(C)on2)c1 8.8%
CCOC(=O)Cc1csc(NC(=O)CSc2nnc(-n3nc(C)cc3C)c3ccccc23)n1 6.3%
Cc1cc(C)nc(SCCn2c(N3CCC(C)CC3)nc3c2c(=O)n(C)c(=O)n3C)n1 12.2%
CCOc1ccc(NC(=O)c2ccccc2O)cc1 -0.8%
CC(C)CN(C(=O)CN1CCN(c2ccc(F)cc2)CC1)c1c(N)n(CC(C)C)c(=O)[nH]c1=O -8.7%
COn1c(C)c(C(C)=O)c2c3no[n+]([O-])c3ccc21 8.2%
CCOc1cc(NC(=O)C2CCCO2)c(OCC)cc1NC(C)=O (stereo not drawn) 6.8%
Nc1ccc(Cc2ccc(N)c(O)c2)cc1O 46.8%
O=C(O)c1ccccc1SCC(=O)N1CCc2ccccc21 -1.8%
COc1ccccc1/C=N/NC1=NCCCCC1 0.4%
Cn1cc(C(c2ccccn2)c2cn(C)c3ccccc23)c2ccccc21 -0.8%
CCOc1ccc(N2CSC3=C(C#N)C(c4ccco4)CC(=O)N3C2)cc1 (stereo not drawn) -62.8%
O=C1C2C3C=CC(CC3)C2C(=O)N1/N=C/c1ccc(O)c(O)c1 (stereo not drawn) -11.1%
CCNc1nc(Oc2ccc(C(=O)OCC)cc2)nc(N2CCOCC2)n1 10%
Cc1ccc(S(=O)(=O)Nc2cccc3cccnc23)cc1 16.3%
CCN1C(=O)/C(=C/C=C2/Sc3ccccc3N2CCO)SC1=S 8.4%
Cc1cc(C)c(NC(=O)COC(=O)Cc2ccsc2)c(C)c1 -8.2%
Cc1nn(C)cc1C1C(C#N)=C(N)N(c2cccnc2)C2=C1C(=O)CCC2 (stereo not drawn) 28.3%
CCc1ccccc1OCc1nc2ccc(S(=O)(=O)N3CCOCC3)cc2[nH]1 9.5%
O=C(/C=C/c1cccs1)NC1CC1 -8.9%
C=CCOn1c(C)c(C(C)=O)c2c3nonc3ccc21 49.2%
N#Cc1c(N)n(CCNC(=O)c2ccc(Cl)cc2)c2nc3ccccc3nc12 16.9%
CCOC(=O)c1ccc(CC(=O)c2ccc(O)cc2O)o1 -31.2%
CCC(O)(C#CCN1CCCCC1)CC -6.1%
Cc1ccc2nc(N3CCN(c4ccccc4F)CC3)c(C=O)c(=O)n2c1 19.9%
CCOC(=O)Cc1csc(NC(=O)c2cc(=O)c3ccccc3o2)n1 -6.1%
Cc1nnc(NC(=O)CSc2nnc(-c3ccc(S(=O)(=O)N4CCCC4)cc3)n2C)s1 -8.6%
Cc1cc(=S)cc(C)n1CCO -138%
CCOc1cc(N2CCOCC2)c(OCC)cc1NC(=O)CN1CCCC1 20.8%
CC(C)N1C(=O)S/C(=C/c2ccc(Sc3nc4ccccc4[nH]3)o2)C1=O 13.6%
Cc1cccc(/C=N/NC(=O)C(C)Nc2cccc3ccccc23)n1 (stereo not drawn) -72.3%
CCc1c(C(C)S(=O)(=O)c2ccc(C)cc2)[nH]c(=O)n1-c1ccc(OC(F)(F)F)cc1 (stereo not drawn) -28.2%
CCN(CC)C(=O)c1ccc2c(c1[N+](=O)[O-])C(=O)c1ccccc1C2=O 29.5%
CCNc1nc(NCC)n2c(SCC(=O)c3ccc(C(C)C)cc3)nnc2n1 -21%
O=C(O)c1cc(-c2ccc(/C=C3/SC(=S)N(Cc4ccccc4)C3=O)o2)ccc1Cl -34.8%
Cc1c(Br)c(=O)oc2c(Br)c(O)ccc12 -8.7%
COC1=C(c2ccccc2)C(=O)c2ccccc2C1=O -57.4%
Cc1nc2ccc(NC(=O)/C=C/C(=O)O)cc2nc1C 42.9%
O=c1cc(CN2CCN(c3ccccn3)CC2)nc2sccn12 9.8%
N#CC1=C(N)OC2=C(C(=O)CC(c3ccccc3)C2)C1c1ccoc1 (stereo not drawn) -1.4%
Cc1ccc2[nH]c(=O)c(-c3nc4ccccn4c3NCc3ccco3)cc2c1 -4.9%
CC(C)CNC(=O)COC(=O)c1cc(S(=O)(=O)N(C)C)ccc1N1CCCC1 4.7%

inhibition, active:
C/C(=C\C(=S)Nc1ccccc1)Nc1cccc2ccccc12 60.8%
O=C(CCNC(=O)Cn1ccc2ccccc2c1=O)NCCCN1CCN(c2ccccc2F)CC1 54.6%
O=[N+]([O-])c1ccccc1-c1ccc(/C=N/n2cnnc2)o1 51.1%
C=CCOc1cc(OC)c(OC)c(OC)c1 54.8%
COc1cc2c(cc1NCc1ccccn1)oc1ccccc12 56.9%
O=C(O)/C=C/C(=O)Nc1ccc2nccnc2c1 56.2%
CN(C)c1ccc(N=Cc2ccco2)cc1 63.2%
COc1ccc([N+](=O)[O-])cc1COc1cc(C)cc2oc(=O)cc(-c3ccccc3)c12 58%
O=C1c2ccccc2C(=O)c2c1ncn2-c1ccccc1 59.1%
CCN(CC)c1ccc(N=Cc2ccccc2[N+](=O)[O-])cc1 64.4%
Nc1cc2c(cc1O)CCCC2 54.3%
C/C(=C\C=C(C#N)C#N)c1cc(C#N)c(N)o1 70.9%
CCOC(=O)N/N=C/c1ccc(N(CC)CC)cc1O 53.3%

From PubChem BioAssay AID1220 (Sanford-Burnham Center for Chemical Genomics, 2008)
